Screening data deposited in PubChem by National Center for Advancing Translational Sciences (NCATS).
The list is not random: actives were taken first. Their share in the collection is about 2.7%.
ATXN viability: cell viability loss in ATXN counter-screen. S2 cells (HEK-293 line with an ATXN2-luciferase reporter) viability, CellTiter-Fluor protease fluorescence, 24 h. Potency, µM (series often up to 56.7 µM), most hits filed as cytotoxic. hit rate 0.49% among 400,000. AID 651635; further: nearly all actives have a fitted effect of over 40% in size
12-LOX inh: inhibitors of human 12S-lipoxygenase ALOX12; purified 12hLO, xylenol orange hydroperoxide absorbance; AID 1671190; hit rate 1.1% among 580,000; Potency, µM (series often up to 108 µM), most hits filed as inhibitors
Target sequence (P18054 whole entry, looked up): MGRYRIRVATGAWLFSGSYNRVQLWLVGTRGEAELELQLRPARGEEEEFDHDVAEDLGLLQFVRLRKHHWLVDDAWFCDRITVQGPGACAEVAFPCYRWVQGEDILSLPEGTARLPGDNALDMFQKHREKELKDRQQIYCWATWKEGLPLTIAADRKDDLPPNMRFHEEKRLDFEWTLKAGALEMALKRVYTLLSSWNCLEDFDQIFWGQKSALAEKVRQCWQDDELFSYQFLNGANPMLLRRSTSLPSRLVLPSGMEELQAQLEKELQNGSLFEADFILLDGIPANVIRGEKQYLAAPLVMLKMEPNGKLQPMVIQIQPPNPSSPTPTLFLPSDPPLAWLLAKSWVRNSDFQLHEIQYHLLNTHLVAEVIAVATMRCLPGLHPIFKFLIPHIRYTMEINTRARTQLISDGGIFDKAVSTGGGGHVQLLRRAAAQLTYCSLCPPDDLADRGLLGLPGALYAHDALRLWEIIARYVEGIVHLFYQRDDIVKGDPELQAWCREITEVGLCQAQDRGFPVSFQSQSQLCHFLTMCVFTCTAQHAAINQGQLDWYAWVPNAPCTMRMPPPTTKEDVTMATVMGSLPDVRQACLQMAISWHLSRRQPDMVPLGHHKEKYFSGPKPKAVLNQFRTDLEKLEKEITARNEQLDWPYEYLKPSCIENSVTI
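Purified human 12hLO (150 nM final) in 25 mM Hepes, 0.01% Triton X-100, pH 7.0 was preincubated 15 min at room temperature with compound. Then 40 uM arachidonic acid was added, 30 min. Hydroperoxide was read by Fe-XO absorbance ratio 573/405 nm.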
ATXN2 expr inh: inhibitors of ATXN2 expression | HEK-293 ATXN2-luciferase reporter, luminescence, 24 h | Potency, µM (top dose mostly 57 µM), actives largely listed as inhibitors | hit rate 0.72% among 360,000 | AID 1745845; further: nearly all actives have a fitted effect of over 55% in size
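ATXN2-luciferase reporter cells (luciferase flanked by upstream and downstream ATXN2 gene portions) were treated 24 h at 37 °C with compounds at up to 57 uM. SteadyGlo luminescence gave expression; GF-AFC fluorescence gave viability.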
HepG2 tox: kills HepG2 cells in TGF-b inhibitor counter-screen | hit rate 0.76% among 410,000 | HepG2 CAGA-GFP viability, ATP luminescence, 18 h | AID 588856 | Potency, µM (doses to about 46.1 µM), actives largely listed as cytotoxic
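HepG2 CAGA-GFP cells (1000/well, DMEM with 1% FBS) received compound, then TGF-beta at 500 pg/mL final, and were incubated 18 hours at 37 degrees C. Viability was read by CellTiter-Glo luminescence. Media-only wells were set as complete cell-killing and DMSO as no toxicity.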
TGFb SMAD3 inh: blocks TGF-b signaling; HepG2 CAGA-GFP TGF-b/SMAD3 reporter, GFP fluorescence, 18 h; TGF-beta stimulated, 500 pg/mL final; Potency, µM (series often up to 46.1 µM), usual class: inhibitors; hit rate 1.2% among 410,000; AID 588855; further: nearly all actives have a fitted effect of over 65% in size
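Inhibition of TGF-beta-driven CAGA-GFP reporter expression in HEPG2 cells is measured by cellular GFP fluorescence after 18 h stimulation with 500 pg/mL recombinant TGF-beta in 1% FBS medium at 37 degrees C.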
Numbers stand for hits; – = inactive; ? = inconclusive; · = no result given; ! = not active in a repeat; [ ] = dose if it differs, or a comment. The call rests on the fitted dose curve; in most records, active means well fitted curve in the direction sought with a large enough effect; inconclusive means small, poorly fitted or top-dose-only effect, or another doubt; inactive means no such curve, though single readings can be large; an effect the other way counts as inactive or inconclusive.

SMILES	ATXN viability	12-LOX inh	ATXN2 expr inh	HepG2 tox	TGFb SMAD3 inh
O=C(Cc1cccs1)N1Cc2ccccc2-n2nncc2C1	–	40µM	–	–	–
Nc1ccc(N=Nc2ccc(-c3ccc(N=Nc4c(S(=O)(=O)O)cc5cc(S(=O)(=O)O)c(N=Nc6ccccc6)c(O)c5c4N)cc3)cc2)c(N)c1	·	–	·	·	·
COc1ccc(-n2nnnc2C(c2cccs2)N2CCC(n3c(=O)[nH]c4ccccc43)CC2)cc1 (stereo not drawn)	?	–	?	–	?
O=C(CCn1cccn1)N1C[C@H](c2cccc(F)c2F)[C@@H]2[C@H]1C1CCN2CC1	·	–	·	·	·
O=C(Nc1ccccc1)N(Cc1ccc2c(c1)OCO2)C1CCN(Cc2ccccc2)CC1	–	?	–	–	?
COc1ccccc1NC(=O)N(Cc1ccc2c(c1)OCO2)C1CCN(Cc2ccccc2)CC1	?	?	?	–	8.9µM
COc1cc2c(cc1OCC1CCCC1)N(C(=O)C1CCC(C)CC1)CC21CCN(CC(=O)O)CC1 (stereo not drawn)	·	–	·	·	·
CCN(CC)C(=O)c1ccc(NC(=O)COC(=O)c2ccc3nc(C)c(C)nc3c2)cc1	·	–	·	·	·
CC(C)[C@H]1C(=O)N[C@H](CO)Cc2c[nH]c3cccc(c23)N1C	·	40µM	–	·	·
COc1ccc(-n2nnnc2C(c2ccnc3ccccc23)N2CCC(n3c(=O)[nH]c4ccccc43)CC2)cc1 (stereo not drawn)	?	?	?	–	–
O=C1NC(=O)C(=Cc2csc3ccccc23)C(=O)N1	–	40µM	·	–	–
c1ccc(-c2nn(-c3ccccc3)[n+](-c3ccccc3)n2)cc1	?	–	?	–	10µM
COc1cccc(CC(=O)N2[C@H]3CC[C@@H]2c2cnc(-c4ccccc4)nc2C3)c1	·	–	·	·	·
CN(C)c1ccc(N=Nc2ccccc2)cc1	·	·	·	–	–
CC/C(=C\C=C\[C@@H]1C=C[C@@H]2CCC[C@H]2[C@@H]1C(=O)c1ccc[nH]1)[C@@H]1O[C@@H]([C@@H](C)C(=O)O)CC[C@@H]1C	?	·	?	16µM	11µM
CN(C)C(=O)C(CCN1CCC(O)(c2ccc(Cl)cc2)CC1)(c1ccccc1)c1ccccc1	?	?	27µM!	–	–
Cc1ccc(-c2nc3c(=O)n(C)c(=O)nc-3n(C)n2)cc1	·	·	·	1µM	0.79µM
CCCCCCCCCCCC[N+](C)(C)CCOc1ccccc1	?	·	32µM	·	·
Cc1nc2ccccc2c(=O)n1-c1nccs1	–	–	–	–	–
O=[N+]([O-])c1ccc(Sc2nc3ccccc3o2)c([N+](=O)[O-])c1	·	–	?	13µM	?
Cn1ncnc2c(=O)n(C)c(=O)nc1-2	4.5µM	?	3.5µM	0.2µM	0.11µM
Cc1c(NS(=O)(=O)c2ccccc2)ccc([N+](=O)[O-])c1Cl	?	–	?	–	11µM
Cn1nc(C2CCCCC2)cc1[C@H]1CN2CC[C@H]1C[C@@H]2CNS(C)(=O)=O	·	–	·	·	·
Cc1[nH]c2ccc(C34CC5CC(CC(C5)C3)C4)cc2c1CCN	·	32µM	·	·	·
Cn1c(NN=O)nc2ccccc21	14µM	–	?	–	?
SMILES	ATXN viability	12-LOX inh	ATXN2 expr inh	HepG2 tox	TGFb SMAD3 inh
CN(C)c1ccc(CN2CCc3nc(N4CCN(c5ccccn5)CC4)ncc3C2)cc1	?	?	28µM	–	8.9µM
C1CC(N(CC2CC2)C2CNC2)CCO1	·	–	·	·	·
CN(CC1COc2ccccc2O1)c1nc(-c2cccnc2)nc2ccccc12 (stereo not drawn)	–	–	–	5µM	?
C#C[C@@H]1CC2C3CCC4=CC(=O)CCC4C3CCC2(CC)C1O (stereo partly drawn)	·	–	·	·	·
CCOc1ccccc1N=C1SCCCN1C	–	7.1µM	–	–	–
Ic1ccccc1CN[C@@H]1C2CCN(CC2)[C@@H]1C(c1ccccc1)c1ccccc1	22µM	?	?	11µM	?
CN(C)c1ccc(N=O)cc1	·	·	·	–	5µM
Cc1cc2c(C(C)C)c(O)c(O)c(C=O)c2c(O)c1-c1c(C)cc2c(C(C)C)c(O)c(O)c(C=O)c2c1O	25µM	1.1µM!	?	1.4µM	1.1µM
Fc1ccc(CCNCc2ccc(Cl)c(Cl)c2)cc1	?	?	?	13µM	?
CCNC(=O)N1Cc2ccccc2-n2nncc2C1	–	–	–	–	–
Cn1nc(-c2ccccc2)cc1[C@H]1CN2CC[C@H]1C[C@@H]2CNC(=O)c1ccco1	·	–	·	·	·
CCC(=O)N1[C@H]2CC[C@@H]1c1cnc(-c3ccccc3)nc1C2	·	–	·	·	·
Cc1ccccc1CN1CCc2nc(N3CCN(c4ccccn4)CC3)ncc2C1	?	–	–	–	–
Cc1ccc2c(n1)N(C)[C@H](CO)CCN(C1COC1)C2	·	–	·	·	·
CCCCCCCCCC(CC)c1ccc(S(=O)(=O)O)cc1 (stereo not drawn)	32µM	23µM	–	·	·
O=C(NC[C@H]1C[C@@H]2CCN1C[C@@H]2CN1CCN(c2ccccn2)CC1)Nc1ccsc1	·	–	·	·	·
Cc1c(Cl)ccc2sc(N3CCN(C(=O)CCS(=O)(=O)c4ccc(F)cc4)CC3)nc12	–	–	–	–	8.9µM
Cc1ccc(C)c(S(=O)(=O)Nc2ccc3c(c2)CCCN3C(=O)c2cccs2)c1	·	–	?	–	11µM
CC1OC(OC2CC[C@]3(C=O)[C@H]4[C@H](O)CC5(C)C(C6=CC(=O)OC6)CCC5(O)[C@@H]4CCC3(O)C2)C(O)C(O)C1O (stereo partly drawn)	·	–	·	·	·
O=C1NC(=S)NC(=O)C1=Cc1ccc(Br)s1	?	16µM	·	–	?
Cc1ccccc1-c1ccc2n(c1=O)C[C@H]1C[C@@H]2CN(C(=O)NC2CCCCC2)C1	·	–	·	·	·
FC(F)(F)CN1C2CCC1CN(c1cncnc1)C2	·	–[12.5 µM]	·	·	·
CC(C)N1C[C@@H]2OCC(=O)N(Cc3ccccn3)[C@@H]2C1	·	–	·	·	·
N#CC(C#N)=Cc1ccc(O)c(O)c1	–	25µM!	–	–	–
O=c1ccc(-c2ccccc2F)c2n1C[C@H]1C[C@@H]2CN(S(=O)(=O)c2ccccc2)C1	·	–	·	·	·
SMILES	ATXN viability	12-LOX inh	ATXN2 expr inh	HepG2 tox	TGFb SMAD3 inh
O=c1c2ccccc2nc(/C=C\c2ccccc2F)n1-c1ccc(O)cc1	·	–	·	–	–
COc1ccc(-c2cn(C[C@H]3CC4CCN3C[C@@H]4C(=O)NC3CCCCC3)nn2)cc1 (stereo partly drawn)	·	–	·	·	·
Cc1cccc(CCN)c1	·	–	·	·	·
COc1ccc(C(=O)C(C)(C)NO)cc1	–	5µM	–	–	–
O=[N+]([O-])c1cccc2cccnc12	·	–	·	·	·
O=c1[nH]c2ccccc2n1C1CCN(C(c2ccccc2)c2nnnn2-c2ccc3c(c2)OCCO3)CC1 (stereo not drawn)	·	–	?	–	?
O=[N+]([O-])c1ccc(N2CC2)c([N+](=O)[O-])c1	–	–	–	–	–
CC(C)c1ccc2c(c1)C(N1CCNCC1)Cc1ccc(F)cc1S2 (stereo not drawn)	?	?	?	–	18µM
CCC(=O)[C@@H](C)[C@@H](O)[C@H](C)C[C@@H](C)C1OC(=O)C[C@@]2(O)CC=C(C)C(O2)C(C)=CCCC[C@H](O[C@H]2C[C@@H](OC(N)=O)[C@H](O)[C@@H](C)O2)C=C[C@H](C)C[C@H]1C (stereo partly drawn)	14µM	–	–	·	·
